# This is one part of a sample in which the strongest signals are shown more often than they occur.
# B1: SynCAM (Mus musculus) (protein)
# chain: MASAVLPSGSQCAAAAAVAAAAAPPGLRLRLLLLLLSAAALIPTGDGQNLFTKDVTVIEGEVATISCQVNKSDDSVIQLLNPNRQTIYFRDFRPLKDSRFQLLNFSSSELKVSLTNVSISDEGRYFCQLYTDPPQESYTTITVLVPPRNLMIDIQKDTAVEGEEIEVNCTAMASKPATTIRWFKGNKELKGKSEVEEWSDMYTVTSQLMLKVHKEDDGVPVICQVEHPAVTGNLQTQRYLEVQYKPQVHIQMTYPLQGLTREGDAFELTCEAIGKPQPVMVTWVRVDDEMPQHAVLSGPNLFINNLNKTDNGTYRCEASNIVGKAHSDYMLYVYDPPTTIPPP
# Legend:
# Experiment in all cases: glycan array binding signal (z-score within array); higher = stronger binding
# Settings in all cases: glycan notation: IUPAC condensed, linker removed
# [1] = molecular target: Fuc(a1-2)Gal(b1-3)GalNAc(b1-3)Gal
# Procedure, shortened: (§1)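 Glycan array binding is given as a within-array Z-score, which can be read as non-binding when negative. The arrays, 3228 of them, came from the Consortium for Functional Glycomics database and were retained only where the protein sequence was available. Z-scores were averaged across arrays of the same protein sequence at different concentrations or buffers and across linkers.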
# [2] = molecular target: Fuc(a1-2)Gal(b1-3)GlcNAc(b1-3)GalNAc
# Procedure, shortened: as §1
# [3] = molecular target: Fuc(a1-2)Gal(b1-4)GlcNAc(b1-3)Gal(b1-4)GlcNAc(b1-2)Man(a1-3)[Fuc(a1-2)Gal(b1-4)GlcNAc(b1-3)Gal(b1-4)GlcNAc(b1-2)Man(a1-6)]Man(b1-4)GlcNAc(b1-4)GlcNAc
# Procedure, shortened: as §1
# [4] = molecular target: Fuc(a1-2)Gal(b1-4)GlcNAc(b1-3)[Fuc(a1-3)[Gal(b1-4)]GlcNAc(b1-6)]Gal(b1-4)Glc
# Procedure, shortened: as §1
# [5] = molecular target: Fuc(a1-2)[Gal(a1-3)]Gal(b1-4)Glc
# Procedure, shortened: as §1
# [6] = molecular target: Fuc(a1-2)[Gal(a1-3)]Gal(b1-4)GlcNAc
# Procedure, shortened: as §1
# [7] = molecular target: Fuc(a1-2)[GalNAc(a1-3)]Gal(b1-4)GlcNAc(b1-6)GalNAc
# Procedure, shortened: as §1
# [8] = molecular target: Fuc(a1-2)[GalNAc(b1-3)]Gal
# Procedure, shortened: as §1
# [9] = molecular target: Fuc(a1-3)[GalNAc(b1-4)]GlcNAc
# Procedure, shortened: as §1
# [10] = molecular target: Gal(a1-6)Glc
# Procedure, shortened: as §1
# [11] = molecular target: Gal(b1-2)Gal
# Procedure, shortened: as §1
# [12] = molecular target: Gal(b1-3)GlcNAc(b1-3)Gal(b1-4)Glc
# Procedure, shortened: as §1
# [13] = molecular target: Gal(b1-3)GlcNAc(b1-3)Gal(b1-4)GlcNAc(b1-3)Gal(b1-4)GlcNAc(b1-2)[Gal(b1-3)GlcNAc(b1-3)Gal(b1-4)GlcNAc(b1-3)Gal(b1-4)GlcNAc(b1-6)]Man(a1-6)[Gal(b1-3)GlcNAc(b1-3)Gal(b1-4)GlcNAc(b1-3)Gal(b1-4)GlcNAc(b1-2)Man(a1-3)]Man(b1-4)GlcNAc(b1-4)[Fuc(a1-6)]GlcNAc
# Procedure, shortened: as §1
# [14] = molecular target: Gal(b1-3)GlcNAc(b1-3)Gal(b1-4)[Fuc(a1-3)]GlcNAc
# Procedure, shortened: as §1
# [15] = molecular target: Gal(b1-3)GlcNAc(b1-3)GalNAc
# Procedure, shortened: as §1
# [16] = molecular target: Gal(b1-3)[Neu5Ac(a2-6)]GalNAc
# Procedure, shortened: as §1
# [17] = molecular target: Gal(b1-3)[Neu5Ac(b2-6)]GalNAc
# Procedure, shortened: as §1
# [18] = molecular target: Gal(b1-4)GlcNAc(b1-2)Man(a1-3)Man(b1-4)GlcNAc(b1-4)GlcNAc
# Procedure, shortened: as §1
# [19] = molecular target: Gal(b1-4)GlcNAc(b1-2)Man(a1-6)Man(b1-4)GlcNAc(b1-4)GlcNAc
# Procedure, shortened: as §1
# [20] = molecular target: Gal(b1-4)GlcNAc(b1-2)[Gal(b1-4)GlcNAc(b1-4)]Man(a1-3)[Gal(b1-4)GlcNAc(b1-2)[Gal(b1-4)GlcNAc(b1-6)]Man(a1-6)]Man(b1-4)GlcNAc(b1-4)GlcNAc
# Procedure, shortened: as §1
# [21] = molecular target: Gal(b1-4)GlcNAc(b1-3)Gal(b1-4)GlcNAc(b1-2)Man(a1-3)[Gal(b1-4)GlcNAc(b1-3)Gal(b1-4)GlcNAc(b1-2)Man(a1-6)]Man(b1-4)GlcNAc(b1-4)GlcNAc
# Procedure, shortened: as §1
# [22] = molecular target: Gal(b1-4)GlcNAc(b1-3)Gal(b1-4)GlcNAc(b1-2)[Gal(b1-4)GlcNAc(b1-3)Gal(b1-4)GlcNAc(b1-6)]Man(a1-6)[Gal(b1-4)GlcNAc(b1-3)Gal(b1-4)GlcNAc(b1-2)Man(a1-3)]Man(b1-4)GlcNAc(b1-4)GlcNAc
# Procedure, shortened: as §1
# [23] = molecular target: Gal(b1-4)GlcNAc(b1-3)Gal(b1-4)GlcNAc(b1-3)Gal(b1-4)GlcNAc(b1-2)Man(a1-3)[Gal(b1-4)GlcNAc(b1-3)Gal(b1-4)GlcNAc(b1-3)Gal(b1-4)GlcNAc(b1-2)Man(a1-6)]Man(b1-4)GlcNAc(b1-4)[Fuc(a1-6)]GlcNAc
# Procedure, shortened: as §1
# [24] = molecular target: Gal(b1-4)GlcNAc(b1-3)Gal(b1-4)GlcNAc(b1-3)[Gal(b1-4)GlcNAc(b1-3)Gal(b1-4)GlcNAc(b1-6)]GalNAc
# Procedure, shortened: as §1
# [25] = molecular target: Gal(b1-4)GlcNAc(b1-3)[Fuc(a1-3)GlcNAc(b1-6)]Gal(b1-4)Glc
# Procedure, shortened: as §1
# [26] = molecular target: Gal(b1-4)GlcNAc(b1-6)[Gal(b1-3)]GalNAc
# Procedure, shortened: as §1
binder,measurement,setting,value
B1,glycan array binding signal (z-score),[1],0.178
same,glycan array binding signal (z-score),[2],0.316
same,glycan array binding signal (z-score),[3],0.696
same,glycan array binding signal (z-score),[4],-0.893
same,glycan array binding signal (z-score),[5],-0.671
same,glycan array binding signal (z-score),[6],-1.34
same,glycan array binding signal (z-score),[7],-0.149
same,glycan array binding signal (z-score),[8],0.423
same,glycan array binding signal (z-score),[9],2.63
same,glycan array binding signal (z-score),[10],-0.988
same,glycan array binding signal (z-score),[11],0.521
same,glycan array binding signal (z-score),[12],0.308
same,glycan array binding signal (z-score),[13],2.43
same,glycan array binding signal (z-score),[14],-1.13
same,glycan array binding signal (z-score),[15],0.053
same,glycan array binding signal (z-score),[16],-0.488
same,glycan array binding signal (z-score),[17],-0.562
same,glycan array binding signal (z-score),[18],-1.2
same,glycan array binding signal (z-score),[19],-0.469
same,glycan array binding signal (z-score),[20],-0.042
same,glycan array binding signal (z-score),[21],2.96
same,glycan array binding signal (z-score),[22],0.285
same,glycan array binding signal (z-score),[23],1.48
same,glycan array binding signal (z-score),[24],0.945
same,glycan array binding signal (z-score),[25],0.097
same,glycan array binding signal (z-score),[26],-0.072

# From the supplement of paper PMC8728848
